Bioassay records as filed in PubChem BioAssay.
The list is not random: actives were taken first. Their share in the collection is about 10%.
Luciferase inh = Photinus pyralis luciferase inhibition. AID 1347043. Potency, µM (highest dose often 115 µM), hits mostly inhibitors. 76,000 tested, 2.5% active. purified P. pyralis luciferase, luminescence, biochemical. P08659; also: nearly all actives have a fitted effect of over 65% in size
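Purified P. pyralis luciferase (10nM final) in 50mM Tris acetate pH 7.5, 10mM Mg acetate, 0.01% Tween-20, 0.05% BSA with 10uM D-luciferin and 10uM ATP. Compounds titrated qHTS. Luminescence imaged on CCD.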
NIH3T3 tox = kills NIH 3T3 cells | AID 1345082 | 94,000 tested, 4.3% active | Potency, µM (titrated, usually from 96.7 µM), without a hit: at the highest dose activity change, negative = cytotoxicity, most hits filed as inhibitors | NIH 3T3 viability, CellTiter-Glo ATP luminescence, 48-72 h; also: nearly all actives have a fitted effect of over 55% in size
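Viability of NIH 3T3 cells after 48 or 72 hr compound treatment at 37 °C was assessed by CellTiter-Glo, with luminescence imaged following a 10 min room-temperature step.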
hNpr1 antagonist = blocks ANP-stimulated signaling of human Npr1 receptor; P16066; HEK293 hNpr1 GloSensor cGMP, ANP-stimulated luminescence; Potency, µM (highest dose often 46.3 µM), without a hit: top-dose activity change, negative = inhibition, usual class: inhibitors; 76,000 tested, 1.6% active; AID 1347048; calls by dose curve; also: nearly all actives have a fitted effect of over 60% in size
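Compound pre-incubated 30 min at room temperature on GloSensor-loaded HEK293 cells stably carrying hNpr1 and the pGS-40F cGMP biosensor. Stimulation uses hNppA at 0.1 nM final; luminescence is taken at baseline and 20 min post-agonist.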
GPT2 inhibitor = blocks human glutamate pyruvate transaminase 2; Recombinant GPT2, coupled pyruvate oxidase/HRP Amplex Red fluorescence; Potency, µM (series often up to 57.7 µM), for inactives: top-dose activity change, negative = inhibition, hits mostly inhibitors; 100,000 tested, 0.25% active; AID 1671188; also: nearly all actives have a fitted effect of over 60% in size
Target sequence (Q8TD30 whole entry, looked up): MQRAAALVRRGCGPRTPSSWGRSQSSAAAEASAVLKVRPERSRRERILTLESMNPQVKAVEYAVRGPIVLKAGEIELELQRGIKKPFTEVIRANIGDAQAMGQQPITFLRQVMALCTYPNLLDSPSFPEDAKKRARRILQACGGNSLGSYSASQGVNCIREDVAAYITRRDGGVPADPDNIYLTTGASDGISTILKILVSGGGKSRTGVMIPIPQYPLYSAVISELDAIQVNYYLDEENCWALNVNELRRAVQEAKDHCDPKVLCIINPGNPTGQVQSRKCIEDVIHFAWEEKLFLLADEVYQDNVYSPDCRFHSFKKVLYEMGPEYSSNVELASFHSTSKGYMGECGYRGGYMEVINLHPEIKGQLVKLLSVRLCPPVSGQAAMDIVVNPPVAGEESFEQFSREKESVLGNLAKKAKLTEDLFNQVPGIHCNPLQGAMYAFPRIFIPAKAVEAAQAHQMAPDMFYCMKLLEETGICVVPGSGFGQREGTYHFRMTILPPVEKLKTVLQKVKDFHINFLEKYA
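Recombinant GPT2 (10ng/uL) with 250uM a-KG and 2mM L-alanine, 30 min at room temperature, in HEPES pH 7.5 buffer. Pyruvate detected by pyruvate oxidase/HRP/Amplex Red fluorescence after 30 min in the dark; AOA (50uM) as positive control.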
HEK293 tox = HEK 293 cell cytotoxicity. HEK 293 viability, ATP luminescence (CellTiter-Glo), 48-72 h. Potency, µM (titrated, usually from 115 µM), without a hit: at the highest dose activity change, negative = cytotoxicity, hits mostly inhibitors. 94,000 tested, 6.6% active; also: nearly all actives have a fitted effect of over 60% in size
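Cells seeded first (HEK 293, 250 cells/well), then compound added by pintool. Incubation ran 48 or 72 hr at 37 degree Celsius. CellTiter-Glo was added and luminescence imaged after 10 min at room temperature.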
The depositor's hits bear a star; i = inactive; ? = inconclusive; . = no result given; ! = repeats disagree; [ ] = remark or other dose. Unless noted, calls follow the shape of the dose curve; as a rule, active = well fitted curve in the direction sought with a large enough effect; inconclusive = small, poorly fitted or top-dose-only effect, or another doubt; inactive = no such curve, though single readings can be large; an effect the other way counts as inactive or inconclusive. % is scaled to controls: 0 for no effect and ±100 for the full control effect; potency is read from the fitted curve at half-maximal effect.

SMILES | Luciferase inh | NIH3T3 tox | hNpr1 antagonist | GPT2 inhibitor | HEK293 tox
CN1c2cc(C(=O)Nc3ccc(N4CCOCC4)cc3)ccc2C(=O)N2CCCCC21 (centres undefined) | i | ? | -6% | i | ?
O=C(c1ccccc1)N1Cc2ccccc2CC2(CCCCN2CC2CCNC2)C1 (centres undefined) | . | ? | . | 1% | 79µM*
Cn1ccc2c(C(=O)NCc3cccnc3)nc(-c3ccc(F)cc3)cc21 | i | ? | -24%[70.6 µM] | -8%[88.5 µM] | 100µM*
COc1ccc(OCC2CC3(CCCCC3)CN2C(=O)Cc2cccc(F)c2)cc1 (centres undefined) | . | 40µM* | . | -4% | 40µM*
CCC1COCCN1Cc1cn(-c2ccccc2)nc1-c1ccc(OC)cc1F (centres undefined) | ? | ? | 0% | i | ?
Cc1ccc(C(=O)N2CCC(CCC(=O)NC3CCCCCC3)CC2)cc1 | 40µM* | ? | -20% | ? | ?
CCN1c2cc(C(=O)Nc3ccc(C)cc3Cl)ccc2C(=O)N2CCCCCC21 (centres undefined) | i | ? | -1% | -3% | 50µM*
Cc1ccc(C(=O)N2CCC(n3cnnc3-c3ccccc3)CC2)s1 | . | -5% | . | -6% | -13%
CCOC(=O)N1CCC(=O)N(CC2CC2)Cc2cc(OC)ccc21 | . | -31% | . | . | ?
Cc1cc(=O)n(CC(=O)Nc2ccccc2C)c(N2CCC(C)CC2)n1 | i | ? | 0% | i | ?
COc1ccccc1C(=O)N1CCCn2nc(C)c(-c3ccccc3Oc3ccccc3)c21 | i | ? | -3%[70.6 µM] | i | 100µM*
COc1ccc(-c2nnc(C[C@@H]3C[C@@H](C(C)C)[C@H](CNCc4ccco4)C=C3C)o2)cc1 | i | ? | ? | i | 45µM*
CN(Cc1ccc(F)cc1)S(=O)(=O)c1cccs1 | i | -27%[138 µM] | 6%[70.6 µM] | -10%[88.5 µM] | 79µM*
O=C(NCc1ccncc1)c1cc(C2CC2)nc2c1c(C1CCCN1)nn2-c1ccccc1 (centres undefined) | . | 20µM* | . | 1% | 45µM*
CCNc1nccc(N2CCC(CC(=O)NCc3ccccc3F)CC2)n1 | i | ? | -8% | i | 40µM*
COc1cccc(Nc2cccc(CN3CCC(C)(NC(C)=O)C3)c2)c1 (centres undefined) | 50µM* | ? | -13%[70.6 µM] | i | ?
O=C(NCC1CCCCC1)c1ccc2c(c1)N(S(=O)(=O)c1ccccc1)CC2 | i | 40µM* | -5% | i | ?
COc1cccc(CN2CCOC3CCN(CCCc4ccccc4)CC3C2=O)c1 (centres undefined) | i | 79µM* | -1%[70.6 µM] | -11%[88.5 µM] | ?
CC1Oc2ccc(NC(=O)c3ccc([N+](=O)[O-])cc3)cc2CN(Cc2ccccc2F)C1=O (centres undefined) | i | ? | -13% | i | 32µM*
CC(C)(O)c1ccc2c(c1)C(=O)C[C@H]1[C@](C)(C(=O)O)CCC[C@]21C | . | . | . | i | .
CC(=O)Nc1ccc(NC(=O)Cn2ccn3nc4c(c3c2=O)CCCCC4)cc1 | i | ? | 3% | ? | 35µM*
Cc1nnn2c(C(=O)NCc3ccc(Cl)cc3)cccc12 | i | 35µM* | 0%[70.6 µM] | i | 79µM*
O=c1n(-c2ccc(F)cc2F)nc2n1CCN(Cc1ccc(C(F)(F)F)cc1)C2 | i | -22% | ? | -15% | 79µM*
CCC(=O)N1Cc2ccccc2CC2(CCN(CC3CCNCC3)CC2)C1 | . | 5% | . | -6% | -10%
CCC1Oc2ccc(NC(=O)c3ccccc3)cc2CN(Cc2cc(F)cc(F)c2)C1=O (centres undefined) | i | ? | -22% | -17% | 14µM*
SMILES | Luciferase inh | NIH3T3 tox | hNpr1 antagonist | GPT2 inhibitor | HEK293 tox
COc1cccc(C(=O)Nc2cccc(-c3nnc4n3CCCC4)c2)c1 | i | -16% | -5% | 4% | -23%
COc1ccccc1-c1cccc(C(=O)N2CCN(C(=O)c3ccc(C(F)(F)F)cc3)CC2)c1 | . | ? | . | i | ?
Cc1cccc(C(=O)N2CCC3(CC2)CC2C(=O)NCCN2C3)c1 (centres undefined) | . | -14% | . | i | 1%
COc1cccc(S(=O)(=O)N2CCC(N(C(C)=O)C3CCOCC3)CC2)c1 | . | ? | . | -1% | -14%
CN(C)CCNc1cc2c(cn1)NCCN(Cc1ccccc1)C2 | i | ? | -1%[70.6 µM] | ? | ?
CCc1nc2c(c(-c3ccc(Cl)cc3)n1)CN(Cc1ccsc1)CC2 | i | ? | -2% | i | ?
Cc1ccc(Nc2ccnc(N3CCC(NC(=O)c4ccccc4C)CC3)n2)cc1 | . | 25µM* | . | 3% | 35µM*
COc1ccccc1Nc1ccnc(N2CCC(C(=O)NCCCc3ccccc3)CC2)n1 | . | ? | . | i | ?
COCCNc1ccc2nnc(-c3ccc(C)cn3)n2n1 | i | 112µM* | 3%[70.6 µM] | 3%[88.5 µM] | -4%[230 µM]
COc1ccc(-c2ccnc3nc(Cc4cc(F)cc(F)c4)nn23)c(F)c1 | i | ? | -7% | -3% | 40µM*
Cc1ccccc1N(C)C1CN([S+](=O)([O-])c2cccs2)C1 | i | ? | -7%[70.6 µM] | 3%[88.5 µM] | 79µM*
Cc1ccc(C(=O)N2CCC(n3cc(-c4nc(-c5ccccc5)no4)nn3)C2)s1 (centres undefined) | i | -13% | ? | i | ?
COc1cccc(-c2ccc(C(=O)NCCNC(=O)Cc3cccc(Cl)c3)cc2)c1 | . | -24% | . | . | ?
O=C(NCc1cccnc1)C1CCc2nnc(C3CCN([S+](=O)([O-])c4ccccc4Cl)CC3)n21 (centres undefined) | . | -18% | . | -5% | -19%
O=C(c1ccccc1F)N1CCCC2(C1)C(=NC1CCCC1)NC(=O)N2c1cc(F)cc(F)c1 (centres undefined) | i | ? | -1% | i | ?
COc1ccc(-c2cc(N3CCC(NC(=O)c4ccc(NC(C)=O)cc4)CC3)n[nH]2)cc1 | i | ? | -19% | -25% | -12%
Clc1ccc2nc(N3CCC(NC4CCSC4)CC3)sc2c1 (centres undefined) | 35µM* | -32% | 11µM* | ? | ?
COc1ccc(CN2CCc3nc(C(=O)Nc4ccccc4)oc3CC2)cc1 | 20µM* | ? | 25µM* | -15%[88.5 µM] | ?
COC(=O)NC1CCN(C(=O)c2cccc(-c3ccc(OC)nn3)c2)CC1 | . | -14%[138 µM] | . | . | -9%[172 µM]
CCN1CCC(N2CCC(Oc3ccccc3-c3nc(-c4ccncc4)no3)C2)CC1 (centres undefined) | i | 6.3µM* | -2% | i | 13µM*
Cc1ccccc1-c1[nH]nc2ncc(-c3ccccc3F)nc12 | i | ? | -26%[70.6 µM] | -24%[88.5 µM] | 50µM*
O=c1cc(N2CCOCC2)oc2c(-c3ccc(F)c(Cl)c3)nccc12 | i | 18µM* | 4%[70.6 µM] | 3%[88.5 µM] | -12%[172 µM]
